# In PubChem BioAssay (NCI):
# Compounds without any hit were thinned out: in the full panel of roughly 79,000, 15% have a hit. A number with no mark means an inactive call. Active and inactive are the calls of the source. No stated cut-off is given here; in the data, active means growth inhibition above about 70%; inactive means the rest.
# Key:
# [1] = NCI Yeast Anticancer Drug Screen. Data for the rad52 strain (AID 147);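 further: 0% = growth of vehicle-treated control cultures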; conditions: S. cerevisiae rad52 mutant growth inhibition, hits give high values
# In short: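 Genetically altered yeast (DNA damage repair defect) treated with compound; inhibition calculated relative to vehicle.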
# [2] = NCI Yeast Anticancer Drug Screen. Data for the wt1 strain (AID 149);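 further: 0% = growth of vehicle-treated wt1 cultures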; conditions: S. cerevisiae wt1 strain (SPY 50644) growth inhibition, hits give high values
# In short: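 The wt1 strain was treated with compounds, and growth was compared with vehicle-treated cultures to give inhibition.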
# [3] = NCI Yeast Anticancer Drug Screen. Data for the rad50EPP+ strain (AID 151);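 further: 0% = growth of vehicle-treated control cultures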; conditions: S. cerevisiae rad50 mutant strain, hits give high values
# In short: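 Strain rad50EPP+; compound exposure; % growth inhibition vs vehicle.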
# [4] = NCI Yeast Anticancer Drug Screen. Data for the mgt1 strain (AID 153); conditions: S. cerevisiae mgt1 mutant growth inhibition, hits give high values
# In short: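 Read-out: yeast growth inhibition vs vehicle control. Strain mgt1, drawn from a panel altered in DNA damage repair or cell cycle control.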
# [5] = NCI Yeast Anticancer Drug Screen. Data for the rad50 strain (AID 155);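 further: 0% = growth of vehicle-only cultures of the same strain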; conditions: S. cerevisiae rad50 strain growth inhibition, hits give high values
# In short: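 Cells are treated with compound, grown, and their growth is then scored against vehicle-only cultures of the same repair-deficient yeast strain.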
# [6] = NCI Yeast Anticancer Drug Screen. Data for the mec2-1 strain (AID 157); conditions: S. cerevisiae mec2-1 strain, hits give high values
# In short: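 Cells of the genetically defined mec2-1 yeast strain are incubated with test compound. Inhibition of growth is calculated against vehicle-treated controls.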
# [7] = NCI Yeast Anticancer Drug Screen. Data for the rad14 strain (AID 159);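 further: 0% = growth of vehicle-treated control cultures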; conditions: S. cerevisiae rad14 strain growth inhibition, hits give high values
# In short: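 Readout: yeast growth inhibition, referenced to vehicle-only cultures. Strain bears a defined alteration in DNA damage repair.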
# [8] = NCI Yeast Anticancer Drug Screen. Data for the sgs1 mgt1 strain (AID 161);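 further: 0% = growth of cultures given vehicle only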; conditions: S. cerevisiae sgs1 mgt1 strain, hits give high values
# In short: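 Inhibition of yeast growth, normalised to vehicle-treated controls, is reported for a strain bearing genetic alterations in DNA damage repair.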
# [9] = NCI Yeast Anticancer Drug Screen. Data for the CLN2oe strain (AID 163);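 further: 0% = growth of vehicle-only control cultures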; conditions: S. cerevisiae CLN2oe strain, hits give high values
# In short: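 Strain altered in cell-cycle control, incubated with compound; growth compared to solvent-treated controls.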
# [10] = NCI Yeast Anticancer Drug Screen. Data for the cln2 rad14 strain (AID 165);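 further: 0% = growth equal to vehicle treated cultures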; conditions: S. cerevisiae cln2 rad14 strain, hits give high values
# In short: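 The screen exposed genetically defined yeast (cln2 rad14) to test compounds and scored growth inhibition relative to vehicle-treated controls.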
# [11] = NCI Yeast Anticancer Drug Screen. Data for the bub3 strain (AID 167); conditions: S. cerevisiae bub3 mutant strain, hits give high values
# In short: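 Part of a panel of yeast mutants defective in DNA damage repair or cell cycle regulation. Each strain is grown with compound, and inhibition is calculated relative to solvent-treated cultures.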
# [12] = NCI Yeast Anticancer Drug Screen. Data for the wt2 strain (AID 169);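 further: 0% = growth of vehicle-treated yeast cultures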; conditions: S. cerevisiae wt2 strain growth inhibition, hits give high values
# In short: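 Steps: yeast strain treated with compound; growth recorded; inhibition calculated relative to cultures given vehicle alone.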
# [13] = NCI Yeast Anticancer Drug Screen. Data for the mlh1 strain (AID 171);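 further: 0% = growth of vehicle-treated control cultures of the same strain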; conditions: S. cerevisiae mlh1 strain growth inhibition, hits give high values
# In short: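 Yeast screen: mutant strain plus compound, growth scored against vehicle control wells.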
# [14] = NCI Yeast Anticancer Drug Screen. Data for the sgs1 strain (AID 173);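 further: 0% = growth of vehicle-only control cultures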; conditions: S. cerevisiae sgs1 mutant, hits give high values
# In short: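 Inhibition of yeast growth served as the measure. The mutant strain was treated with each compound, and growth was normalised to cultures receiving vehicle alone.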
# [15] = NCI Yeast Anticancer Drug Screen. Data for the mlh1 rad18 strain (AID 175); conditions: S. cerevisiae mlh1 rad18 strain growth inhibition, hits give high values
# In short: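 Compound-treated yeast growth, normalised to vehicle controls. Strain bears defined DNA repair mutations.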
# [16] = NCI Yeast Anticancer Drug Screen. Data for the rad18 strain (AID 177); conditions: S. cerevisiae rad18 mutant growth inhibition, hits give high values
# In short: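 Inhibition values reflect reduced yeast growth compared with vehicle-treated controls, using a strain engineered with a DNA damage repair defect.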
# [17] = at 5.0 µM (retest, dose inferred, filed as 0.5)
# [18] = at 50.0 µM (retest, dose inferred, filed as 5.0)
structure (smiles),measurement,setting,value
O=C(N=Nc1ccccc1Cl)NNc1ccccc1Cl,growth inhibition,[1]; at 1.2 µM,25%
same,growth inhibition,[1]; at 3.7 µM,19%
same,growth inhibition,[1]; at 11.0 µM,13%
same,growth inhibition,[1]; at 33.0 µM,28%
same,growth inhibition,[1]; at 100.0 µM,26%
same,growth inhibition,[2]; at 1.2 µM,4%
same,growth inhibition,[2]; at 3.7 µM,2%
same,growth inhibition,[2]; at 11.0 µM,0%
same,growth inhibition,[2]; at 33.0 µM,5%
same,growth inhibition,[2]; at 100.0 µM,6%
same,growth inhibition,[3]; at 1.2 µM,17%
same,growth inhibition,[3]; at 3.7 µM,19%
same,growth inhibition,[3]; at 11.0 µM,26%
same,growth inhibition,[3]; at 33.0 µM,39%
same,growth inhibition,[3]; at 100.0 µM,20%
same,growth inhibition,[4]; at 1.2 µM,-5%
same,growth inhibition,[4]; at 3.7 µM,-5%
same,growth inhibition,[4]; at 11.0 µM,3%
same,growth inhibition,[4]; at 33.0 µM,-18%
same,growth inhibition,[4]; at 100.0 µM,-2%
same,growth inhibition,[5]; at 1.2 µM,8%
same,growth inhibition,[5]; at 3.7 µM,8%
same,growth inhibition,[5]; [17],-15%
same,growth inhibition,[5]; at 11.0 µM,-15%
same,growth inhibition,[5]; at 33.0 µM,14%
same,growth inhibition,[5]; [18],16%
same,growth inhibition,[5]; at 50.0 µM,44.5%
same,growth inhibition,[5]; at 100.0 µM,13%
same,growth inhibition,[6]; at 1.2 µM,-1%
same,growth inhibition,[6]; at 3.7 µM,1%
same,growth inhibition,[6]; [17],-15%
same,growth inhibition,[6]; at 11.0 µM,7%
same,growth inhibition,[6]; at 33.0 µM,6%
same,growth inhibition,[6]; [18],38%
same,growth inhibition,[6]; at 50.0 µM,21.1%
same,growth inhibition,[6]; at 100.0 µM,12%
same,growth inhibition,[7]; at 1.2 µM,-3%
same,growth inhibition,[7]; at 3.7 µM,-9%
same,growth inhibition,[7]; at 11.0 µM,-2%
same,growth inhibition,[7]; at 33.0 µM,5%
same,growth inhibition,[7]; at 100.0 µM,11%
same,growth inhibition,[8]; [17],-18%
same,growth inhibition,[8]; [18],8%
same,growth inhibition,[8]; at 50.0 µM,26.8%
same,growth inhibition,[9]; at 1.2 µM,7%
same,growth inhibition,[9]; at 3.7 µM,-3%
same,growth inhibition,[9]; at 11.0 µM,6%
same,growth inhibition,[9]; at 33.0 µM,22%
same,growth inhibition,[9]; at 100.0 µM,27%
same,growth inhibition,[10]; [17],-25%
same,growth inhibition,[10]; [18],45%
same,growth inhibition,[10]; at 50.0 µM,47.1%
same,growth inhibition,[11]; at 1.2 µM,2%
same,growth inhibition,[11]; at 3.7 µM,18%
same,growth inhibition,[11]; [17],-40%
same,growth inhibition,[11]; at 11.0 µM,13%
same,growth inhibition,[11]; at 33.0 µM,15%
same,growth inhibition,[11]; [18],69%
same,growth inhibition,[11]; at 50.0 µM,49.1%
same,growth inhibition,[11]; at 100.0 µM,11%
same,growth inhibition,[12]; at 1.2 µM,0%
same,growth inhibition,[12]; at 3.7 µM,0%
same,growth inhibition,[12]; at 11.0 µM,3%
same,growth inhibition,[12]; at 33.0 µM,7%
same,growth inhibition,[12]; at 100.0 µM,8%
same,growth inhibition,[13]; at 1.2 µM,0%
same,growth inhibition,[13]; at 3.7 µM,-4%
same,growth inhibition,[13]; at 11.0 µM,2%
same,growth inhibition,[13]; at 33.0 µM,5%
same,growth inhibition,[13]; at 100.0 µM,4%
same,growth inhibition,[14]; at 1.2 µM,9%
same,growth inhibition,[14]; at 3.7 µM,5%
same,growth inhibition,[14]; at 11.0 µM,9%
same,growth inhibition,[14]; at 33.0 µM,21%
same,growth inhibition,[14]; at 100.0 µM,19%
same,growth inhibition,[15]; [17],-7%
same,growth inhibition,[15]; [18],41%
same,growth inhibition,[15]; at 50.0 µM,21.6%
same,growth inhibition,[16]; at 1.2 µM,16%
same,growth inhibition,[16]; at 3.7 µM,13%
same,growth inhibition,[16]; at 11.0 µM,8%
same,growth inhibition,[16]; at 33.0 µM,3%
same,growth inhibition,[16]; at 100.0 µM,7%
CCCc1cc(C(=O)OCC)cc(CCC)c1O,growth inhibition,[1]; at 1.2 µM,-2%
same,growth inhibition,[1]; at 3.7 µM,-8%
same,growth inhibition,[1]; at 11.0 µM,-9%
same,growth inhibition,[1]; at 33.0 µM,-11%
same,growth inhibition,[1]; at 100.0 µM,97% (active)
same,growth inhibition,[2]; at 1.2 µM,-1%
same,growth inhibition,[2]; at 3.7 µM,-5%
same,growth inhibition,[2]; at 11.0 µM,-9%
same,growth inhibition,[2]; at 33.0 µM,-13%
same,growth inhibition,[2]; at 100.0 µM,93% (active)
same,growth inhibition,[3]; at 1.2 µM,-2%
same,growth inhibition,[3]; at 3.7 µM,3%
same,growth inhibition,[3]; at 11.0 µM,14%
same,growth inhibition,[3]; at 33.0 µM,21%
same,growth inhibition,[3]; at 100.0 µM,25%
same,growth inhibition,[4]; at 1.2 µM,-3%
same,growth inhibition,[4]; at 3.7 µM,-4%
same,growth inhibition,[4]; at 11.0 µM,-9%
same,growth inhibition,[4]; at 33.0 µM,-12%
same,growth inhibition,[4]; at 100.0 µM,97% (active)
same,growth inhibition,[5]; at 1.2 µM,-8%
same,growth inhibition,[5]; at 3.7 µM,-49%
same,growth inhibition,[5]; [17],5%
same,growth inhibition,[5]; at 11.0 µM,16%
same,growth inhibition,[5]; at 33.0 µM,0%
same,growth inhibition,[5]; [18],3%
same,growth inhibition,[5]; at 50.0 µM,93.1% (active)
same,growth inhibition,[5]; at 100.0 µM,98% (active)
same,growth inhibition,[6]; at 1.2 µM,-4%
same,growth inhibition,[6]; at 3.7 µM,-5%
same,growth inhibition,[6]; [17],-47%
same,growth inhibition,[6]; at 11.0 µM,-13%
same,growth inhibition,[6]; at 33.0 µM,-12%
same,growth inhibition,[6]; [18],8%
same,growth inhibition,[6]; at 50.0 µM,96.1% (active)
same,growth inhibition,[6]; at 100.0 µM,95% (active)
same,growth inhibition,[7]; at 1.2 µM,-1%
same,growth inhibition,[7]; at 3.7 µM,-2%
same,growth inhibition,[7]; at 11.0 µM,-11%
same,growth inhibition,[7]; at 33.0 µM,-8%
same,growth inhibition,[7]; at 100.0 µM,96% (active)
same,growth inhibition,[8]; [17],1%
same,growth inhibition,[8]; [18],27%
same,growth inhibition,[8]; at 50.0 µM,79.3% (active)
same,growth inhibition,[9]; at 1.2 µM,-1%
same,growth inhibition,[9]; at 3.7 µM,-6%
same,growth inhibition,[9]; at 11.0 µM,-9%
same,growth inhibition,[9]; at 33.0 µM,-30%
same,growth inhibition,[9]; at 100.0 µM,96% (active)
same,growth inhibition,[10]; [17],2%
same,growth inhibition,[10]; [18],-29%
same,growth inhibition,[10]; at 50.0 µM,93.8% (active)
same,growth inhibition,[11]; at 1.2 µM,0%
same,growth inhibition,[11]; at 3.7 µM,10%
same,growth inhibition,[11]; [17],31%
same,growth inhibition,[11]; at 11.0 µM,39%
same,growth inhibition,[11]; at 33.0 µM,63%
same,growth inhibition,[11]; [18],77% (active)
same,growth inhibition,[11]; at 50.0 µM,96.7% (active)
same,growth inhibition,[11]; at 100.0 µM,97% (active)
same,growth inhibition,[12]; at 1.2 µM,-1%
same,growth inhibition,[12]; at 3.7 µM,4%
same,growth inhibition,[12]; at 11.0 µM,-7%
same,growth inhibition,[12]; at 33.0 µM,-3%
same,growth inhibition,[12]; at 100.0 µM,94% (active)
same,growth inhibition,[13]; at 1.2 µM,-4%
same,growth inhibition,[13]; at 3.7 µM,-4%
same,growth inhibition,[13]; at 11.0 µM,-8%
same,growth inhibition,[13]; at 33.0 µM,-8%
same,growth inhibition,[13]; at 100.0 µM,98% (active)
same,growth inhibition,[14]; at 1.2 µM,-2%
same,growth inhibition,[14]; at 3.7 µM,-2%
same,growth inhibition,[14]; at 11.0 µM,-3%
same,growth inhibition,[14]; at 33.0 µM,18%
same,growth inhibition,[14]; at 100.0 µM,95% (active)
same,growth inhibition,[15]; [17],2%
same,growth inhibition,[15]; [18],7%
same,growth inhibition,[15]; at 50.0 µM,93.5% (active)
same,growth inhibition,[16]; at 1.2 µM,-6%
same,growth inhibition,[16]; at 3.7 µM,0%
same,growth inhibition,[16]; at 11.0 µM,-5%
same,growth inhibition,[16]; at 33.0 µM,-1%
same,growth inhibition,[16]; at 100.0 µM,98% (active)
